40 compounds from the supplement of paper PMC10732440 can be followed below.

± gives the standard deviation of the averaged measurements.

This experiment has as its system Caenorhabditis elegans N2 infected with Nematocida parisii ERTm1. Kind of experiment: progeny production relative to DMSO uninfected control; higher = more progeny despite microsporidia infection (inhibition of infection with low host toxicity). To be noted: infection time 6 days; 40 µM. In a few lines: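 In 96-well plates holding K-medium, E. coli OP50 and 15,000 N. parisii spores/μL, 100 wild-type C. elegans L1 larvae per well were exposed to compound at 100 μM or 40 μM in 1% DMSO for 6 days with shaking at 21°C. Worms were then stained with Rose Bengal, scanned and counted with WorMachine, with three runs per compound and dose. Each value is progeny production as a percentage of the spore-free vehicle condition, averaged over replicates.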
In the case of `CC(C)Cn1c(=O)n(C)c(=O)c2c(-c3cncn3C)n(Cc3cccc4ccccc34)nc21`, the progeny production came out at 4.44 ± 2.9%.
For `c1ccc(Cn2c(-c3ccccn3)nc3ccccc32)cc1` the value was 3.12 ± 1.9%; for `O=c1[nH]c(=O)n(Cc2cccc(Oc3ccccc3)c2)cc1Nc1ccccc1`, 4.29 ± 3.5%; for `CCCCCCC1c2ccc(O)cc2Oc2cc(O)ccc21`, 4.98 ± 1.8%.
For `O=C1NC(=S)N/C1=C\c1cc(Br)cc(Br)c1O` the value was 6.18 ± 0.84%; for `Cc1cccc(C)c1C(=O)Nc1nc(-c2ccccn2)cc2ccccc12`, 4.99 ± 2.4%; for `Cc1ccc(S(=O)(=O)Nc2cccc3cccnc23)cc1`, 6.57 ± 3.6%.
For `COc1ccc(OCc2ccc(COc3c(Cl)cccc3Cl)cc2)c(Cl)c1` the value was 5.83 ± 3.1%; for `CCOc1noc2cc(OCCC3CCN(c4ccc(C)nn4)CC3)ccc12`, 4.43 ± 1.4%.
As for `O=C(Cc1ccccc1F)Nc1nc2ccccc2[nH]1`, the progeny production worked out at 4.94 ± 2.8%.
The figure for `COC(=O)Nc1nc2c(C)cccc2[nH]1` is 13.8 ± 1.7%.
`O=C(NCc1ccccc1Cl)c1cnc2ccccc2n1` showed a progeny production of 6.81 ± 1%.
Compound `C[C@@H]1O[C@@H]1P(=O)(O)O` returned a progeny production of 4.36 ± 0.35%.
In the case of `O=C(O)COc1cccc2c1CC[C@](O)(COC(=O)N(c1ccccc1)c1ccccc1)C2`, the progeny production stood at 4.24 ± 0.25%.
For `Cc1cccc(CC(=O)N[C@H]2CCOC2=O)c1` the value was 3.04 ± 0.7%.
Compound `CCOC(=O)N1CCN(c2ccc(Cl)cc2)CC1` registered a progeny production of 4.15 ± 1.7%.
For `CC(C)Oc1ccc(-n2cnc3cc(/C=C\c4ccc(C(C)(C)O)cc4)ccc32)cc1` the value was 5 ± 1.6%; for `NC(=O)c1nccn([C@@H]2O[C@H](CO)[C@@H](O)[C@H]2O)c1=O`, 6.9 ± 2.3%.
For `O=C(Cn1cnc2ccccc2c1=O)Nc1ccccc1` the value was 5.46 ± 4.2%.
The figure for `Cc1nc2ccc(Cl)cc2c(-c2ccccc2)c1CC(=O)O` is 6.84 ± 5.6%; for `CN(C(=O)C1(c2ccc(Cl)cc2)CCC1)c1ccccc1` it is 2.68 ± 1.6%.
As to `COC1CC2CCC(C)C(O)(O2)C(=O)C(=O)N2CCCCC2C(=O)OC(C(C)CC2CCC(OCCO)C(OC)C2)CC(=O)C(C)/C=C(\C)C(O)C(OC)C(=O)C(C)CC(C)/C=C/C=C/C=C/1C` (stereo not given), the progeny production worked out at 5.45 ± 2.7%.
For `CC1(C)Cc2c(C#N)c(SCCc3ccccc3)nc(N3CCOCC3)c2CO1` the value was 3.65 ± 0.7%.
The figure for `Cc1nc2ccc(Oc3ccccc3)cc2c2c1CCN2CCc1ccccc1` is 4.79 ± 0.99%; for `Cn1c2ccccc2c(=O)c2c(O)cccc21` it is 3.85 ± 0.59%.
For `NCCCc1ccccc1C(=O)Nc1ncc([N+](=O)O)s1` the value was 3.03 ± 1.9%.
With `O=c1cc(OCc2ccccc2)ccn1Cc1ccccc1`, the progeny production worked out at 5.55 ± 1.6%.
For `O[C@@](Cn1cnnn1)(c1ccc(F)cc1F)C(F)(F)c1ccc(-c2ccc(OCC(F)(F)F)cc2)cn1` the value was 3.9 ± 1.3%; for `O=C(O)c1ccc(-n2nc(-c3ccccc3O)nc2-c2ccccc2O)cc1`, 4.83 ± 3%; for `CN(C)CCCNC(=O)c1ccc(-c2cc(O)c3ncccc3c2)cc1`, 5.74 ± 3.9%.
For `O=C(NNC(=S)Nc1ccc(Cl)cc1)c1ccncc1` the value was 2.76 ± 1.4%; for `CC1=C(/C=C/C(C)=C/C=C/C(C)=C/C(=O)Nc2ccc(O)cc2)C(C)(C)CCC1`, 3.02 ± 2.2%; for `Cc1ccn2c(C(=O)NCc3ccccc3)c(C)nc2c1`, 9.26 ± 8.6%.
For `C=C[C@]1(C)C[C@@H](OC(=O)CS[C@@H]2C[C@H]3CC[C@@H](C2)N3C)[C@]2(C)[C@H](C)CC[C@]3(CCC(=O)[C@H]32)[C@@H](C)[C@@H]1O` the value was 11.3 ± 8.7%.
In turn, `CCCCCCCCC(CP(=O)(O)C(C)N)C(=O)O` (stereo not given) displayed a progeny production of 7.53 ± 0.85%.
For `CCOC(=O)Nc1cc(NC(C)CC(C)CN(CC)CC)c2nc(-c3ccccc3)c(-c3ccccc3)nc2n1` (stereo not given) the value was 2.55 ± 1%; for `CN(C/C=C/C#CC(C)(C)C)Cc1cccc2ccccc12`, 5.74 ± 2.2%.
The figure for `COC(=O)Nc1nc2cc(Sc3ccccc3)ccc2[nH]1` is 7.64 ± 3.1%; for `OB1OCc2cc(Cl)ccc21` it is 4.68 ± 1.6%; for `O=S(=O)(Nc1cccc2cccnc12)c1ccccc1` it is 5.03 ± 2.5%.
